For four sequences, binding signal results are on record in publication PMC7862700, “An all-to-all approach to the identification of sequence-specific readers for epigenetic DNA modifications on cytosine”.

What all share (test): DAPPL (digital affinity profiling via proximity ligation, sequencing); 10 mM Tris-HCl pH 7.5, 50 mM NaCl, 1 mM DTT, 4% glycerol, room temperature, 30 min; GST-TFs on glutathione beads, 16-mer random dsDNA library, 0.1% formaldehyde crosslink after washing; high values mean tight binding
The target of assay [1] is T1, GABPA (Homo sapiens, UniProt Q06546 1-454).
T1 sequence: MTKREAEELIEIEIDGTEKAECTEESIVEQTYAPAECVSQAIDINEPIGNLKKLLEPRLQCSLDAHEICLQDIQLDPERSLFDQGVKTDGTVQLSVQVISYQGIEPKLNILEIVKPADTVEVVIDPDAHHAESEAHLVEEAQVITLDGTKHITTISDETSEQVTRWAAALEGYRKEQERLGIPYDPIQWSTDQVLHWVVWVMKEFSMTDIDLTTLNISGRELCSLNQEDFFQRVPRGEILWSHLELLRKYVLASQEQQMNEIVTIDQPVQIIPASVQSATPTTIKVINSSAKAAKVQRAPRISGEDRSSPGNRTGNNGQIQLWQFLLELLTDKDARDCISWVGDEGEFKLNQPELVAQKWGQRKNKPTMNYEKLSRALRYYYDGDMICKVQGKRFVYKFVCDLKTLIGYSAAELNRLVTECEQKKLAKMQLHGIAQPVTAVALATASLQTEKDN
Particulars: protein: recombinant; tags: N-terminal GST; dsDNA, one strand shown. Put shortly:
(§1)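 Human transcription factors were made in yeast as GST fusions, captured on glutathione beads and barcoded with DNA. With a tag-only sample included, the pool was incubated with 200 nmole of a random double-stranded 16-mer DNA library in Tris/NaCl/DTT/glycerol buffer at room temperature for 30 min, then crosslinked with 0.1% formaldehyde after washing, ligated by proximity, amplified and sequenced. For binding signal, each hexamer's read frequency for a factor is divided by its frequency for the tag-only sample.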

For assay [2], the target named is ELF1 (Homo sapiens, UniProt P32519 1-619). The following applies: protein: recombinant; tags: N-terminal GST; dsDNA, one strand shown. The method in brief:
as §1

The target in assay [3] is T2, ELK3 (Homo sapiens, UniProt P41970 1-407).
T2 sequence: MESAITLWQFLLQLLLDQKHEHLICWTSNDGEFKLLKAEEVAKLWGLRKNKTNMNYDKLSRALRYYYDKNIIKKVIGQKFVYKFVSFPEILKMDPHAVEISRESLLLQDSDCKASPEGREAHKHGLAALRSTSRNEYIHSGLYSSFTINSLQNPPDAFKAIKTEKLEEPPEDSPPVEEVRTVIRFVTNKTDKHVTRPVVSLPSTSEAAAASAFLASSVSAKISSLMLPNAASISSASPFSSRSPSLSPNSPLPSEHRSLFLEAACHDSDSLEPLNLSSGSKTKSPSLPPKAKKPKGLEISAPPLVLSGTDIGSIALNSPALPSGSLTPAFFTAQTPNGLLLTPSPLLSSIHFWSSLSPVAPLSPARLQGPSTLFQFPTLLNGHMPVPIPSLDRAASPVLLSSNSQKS
The following applies: protein: recombinant; tags: N-terminal GST; dsDNA, one strand shown. The method in brief: as §1

The target in assay [4] is T3, FEV (Homo sapiens, UniProt Q99581 1-238).
T3 sequence: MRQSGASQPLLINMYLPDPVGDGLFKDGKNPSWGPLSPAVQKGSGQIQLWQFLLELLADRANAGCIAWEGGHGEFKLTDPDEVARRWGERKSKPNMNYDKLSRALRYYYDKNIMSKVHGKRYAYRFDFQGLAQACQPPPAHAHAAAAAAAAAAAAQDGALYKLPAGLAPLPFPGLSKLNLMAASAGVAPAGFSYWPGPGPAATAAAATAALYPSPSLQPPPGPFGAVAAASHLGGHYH
The following applies: protein: recombinant; tags: N-terminal GST; dsDNA, one strand shown. The method in brief: as §1

Assay [5] deals with HSF1 (Homo sapiens, UniProt Q00613 1-529). The following applies: protein: recombinant; tags: N-terminal GST; chain copies: 3; dsDNA, one strand shown. The method in brief: as §1
HSF1, sequence (Q00613 whole entry): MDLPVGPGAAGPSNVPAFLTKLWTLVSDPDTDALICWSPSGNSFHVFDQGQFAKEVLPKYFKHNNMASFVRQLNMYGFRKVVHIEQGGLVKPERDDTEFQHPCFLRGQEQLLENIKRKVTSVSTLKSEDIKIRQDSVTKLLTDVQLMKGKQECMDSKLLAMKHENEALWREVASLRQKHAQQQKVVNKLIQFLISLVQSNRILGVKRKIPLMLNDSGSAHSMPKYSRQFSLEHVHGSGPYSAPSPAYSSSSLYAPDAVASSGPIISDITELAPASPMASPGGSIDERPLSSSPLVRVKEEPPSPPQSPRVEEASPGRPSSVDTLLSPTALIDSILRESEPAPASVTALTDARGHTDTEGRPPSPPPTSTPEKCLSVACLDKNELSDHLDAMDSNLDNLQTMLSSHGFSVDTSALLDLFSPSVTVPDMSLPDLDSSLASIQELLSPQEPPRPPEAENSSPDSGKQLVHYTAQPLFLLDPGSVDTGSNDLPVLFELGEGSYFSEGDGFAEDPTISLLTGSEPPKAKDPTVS
The target of assay [6] is T4, SPIC (Homo sapiens, UniProt Q8N5J4 1-248).
T4 sequence: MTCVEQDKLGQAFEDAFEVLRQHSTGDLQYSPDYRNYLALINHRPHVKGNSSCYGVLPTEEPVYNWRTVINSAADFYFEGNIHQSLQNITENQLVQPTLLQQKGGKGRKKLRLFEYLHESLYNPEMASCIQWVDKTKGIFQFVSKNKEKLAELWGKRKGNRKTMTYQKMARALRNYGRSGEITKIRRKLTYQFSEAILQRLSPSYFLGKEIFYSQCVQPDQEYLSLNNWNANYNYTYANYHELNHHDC
The following applies: protein: recombinant; tags: N-terminal GST; dsDNA, one strand shown. Put shortly:
as §1

The target in assay [7] is CRX (Homo sapiens, UniProt O43186 1-299). Particulars: protein: recombinant; tags: N-terminal GST; dsDNA, one strand shown. The method in brief: as §1
CRX, sequence (O43186 whole entry): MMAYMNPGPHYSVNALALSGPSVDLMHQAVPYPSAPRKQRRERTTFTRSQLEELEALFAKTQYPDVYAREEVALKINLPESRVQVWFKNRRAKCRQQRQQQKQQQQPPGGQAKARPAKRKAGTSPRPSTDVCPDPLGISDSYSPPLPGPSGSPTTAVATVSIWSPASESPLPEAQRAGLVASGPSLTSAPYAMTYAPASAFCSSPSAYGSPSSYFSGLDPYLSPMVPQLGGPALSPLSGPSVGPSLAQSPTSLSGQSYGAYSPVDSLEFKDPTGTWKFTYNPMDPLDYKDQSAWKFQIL
Assay [8] addresses ETV1 (Homo sapiens, UniProt P50549 1-477). Particulars: protein: recombinant; tags: N-terminal GST; dsDNA, one strand shown. The method in brief: as §1
Assay [9] deals with T5, ERF (Homo sapiens, UniProt P50548 1-548).
T5 sequence: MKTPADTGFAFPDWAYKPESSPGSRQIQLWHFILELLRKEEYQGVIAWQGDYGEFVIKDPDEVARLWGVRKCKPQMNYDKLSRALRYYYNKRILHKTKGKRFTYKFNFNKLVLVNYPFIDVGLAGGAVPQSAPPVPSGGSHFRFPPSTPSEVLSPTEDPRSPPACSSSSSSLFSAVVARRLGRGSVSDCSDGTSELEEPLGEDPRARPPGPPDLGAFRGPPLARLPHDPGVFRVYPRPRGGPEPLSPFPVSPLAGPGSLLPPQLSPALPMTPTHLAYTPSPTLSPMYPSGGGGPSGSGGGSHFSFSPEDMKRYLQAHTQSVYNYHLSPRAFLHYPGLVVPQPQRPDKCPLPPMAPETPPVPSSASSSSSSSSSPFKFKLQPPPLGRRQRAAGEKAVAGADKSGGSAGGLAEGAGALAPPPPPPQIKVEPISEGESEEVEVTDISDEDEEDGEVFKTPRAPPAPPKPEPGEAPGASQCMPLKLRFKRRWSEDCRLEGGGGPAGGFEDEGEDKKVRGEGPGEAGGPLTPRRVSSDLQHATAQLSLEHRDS
The following applies: protein: recombinant; tags: N-terminal GST; dsDNA, one strand shown. The method in brief:
as §1

Assay [10] concerns the target ETV6 (Homo sapiens, UniProt P41212 1-452). Particulars: protein: recombinant; tags: N-terminal GST; dsDNA, one strand shown. The method in brief: as §1
The target of assay [11] is T6, ELK4 (Homo sapiens, UniProt P28324-2 1-405).
T6 sequence: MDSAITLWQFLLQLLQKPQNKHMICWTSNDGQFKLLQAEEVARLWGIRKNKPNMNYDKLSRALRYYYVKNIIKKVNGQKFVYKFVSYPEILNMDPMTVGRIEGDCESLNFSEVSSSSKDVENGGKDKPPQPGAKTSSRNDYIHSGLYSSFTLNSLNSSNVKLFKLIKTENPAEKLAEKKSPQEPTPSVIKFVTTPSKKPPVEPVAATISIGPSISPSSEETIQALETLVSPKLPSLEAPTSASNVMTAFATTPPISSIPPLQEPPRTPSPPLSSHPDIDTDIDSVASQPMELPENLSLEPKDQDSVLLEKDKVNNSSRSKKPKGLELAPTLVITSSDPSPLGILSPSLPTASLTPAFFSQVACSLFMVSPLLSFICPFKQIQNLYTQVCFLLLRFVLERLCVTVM
The following applies: protein: recombinant; tags: N-terminal GST; dsDNA, one strand shown. Put shortly: as §1

The target of assay [12] is T7, ETV2 (Homo sapiens, UniProt O00321 1-342).
T7 sequence: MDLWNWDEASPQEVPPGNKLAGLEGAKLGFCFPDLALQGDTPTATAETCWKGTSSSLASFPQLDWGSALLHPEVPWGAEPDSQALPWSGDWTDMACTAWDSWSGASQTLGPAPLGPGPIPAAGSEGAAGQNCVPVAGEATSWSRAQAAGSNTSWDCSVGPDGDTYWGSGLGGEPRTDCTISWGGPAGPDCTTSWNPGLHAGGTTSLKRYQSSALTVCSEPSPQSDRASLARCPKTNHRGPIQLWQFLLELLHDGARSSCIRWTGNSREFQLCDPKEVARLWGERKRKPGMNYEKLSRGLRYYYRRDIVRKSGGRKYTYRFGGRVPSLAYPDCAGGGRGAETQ
Particulars: protein: recombinant; tags: N-terminal GST; dsDNA, one strand shown. Put shortly: as §1

The target in assay [13] is T8, SPDEF (Homo sapiens, UniProt O95238 1-335).
T8 sequence: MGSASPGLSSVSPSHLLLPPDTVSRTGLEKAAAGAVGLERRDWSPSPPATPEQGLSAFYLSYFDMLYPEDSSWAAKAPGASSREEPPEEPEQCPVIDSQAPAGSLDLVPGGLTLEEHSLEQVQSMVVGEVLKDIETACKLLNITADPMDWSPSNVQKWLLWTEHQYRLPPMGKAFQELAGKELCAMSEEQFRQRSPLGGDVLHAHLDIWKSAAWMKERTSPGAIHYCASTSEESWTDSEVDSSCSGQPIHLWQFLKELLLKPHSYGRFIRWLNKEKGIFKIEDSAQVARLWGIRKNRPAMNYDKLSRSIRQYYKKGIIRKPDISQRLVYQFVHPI
The following applies: protein: recombinant; tags: N-terminal GST; dsDNA, one strand shown. The method in brief: as §1

For assay [14], the target named is T9, ERG (Homo sapiens, UniProt P11308 1-479).
T9 sequence: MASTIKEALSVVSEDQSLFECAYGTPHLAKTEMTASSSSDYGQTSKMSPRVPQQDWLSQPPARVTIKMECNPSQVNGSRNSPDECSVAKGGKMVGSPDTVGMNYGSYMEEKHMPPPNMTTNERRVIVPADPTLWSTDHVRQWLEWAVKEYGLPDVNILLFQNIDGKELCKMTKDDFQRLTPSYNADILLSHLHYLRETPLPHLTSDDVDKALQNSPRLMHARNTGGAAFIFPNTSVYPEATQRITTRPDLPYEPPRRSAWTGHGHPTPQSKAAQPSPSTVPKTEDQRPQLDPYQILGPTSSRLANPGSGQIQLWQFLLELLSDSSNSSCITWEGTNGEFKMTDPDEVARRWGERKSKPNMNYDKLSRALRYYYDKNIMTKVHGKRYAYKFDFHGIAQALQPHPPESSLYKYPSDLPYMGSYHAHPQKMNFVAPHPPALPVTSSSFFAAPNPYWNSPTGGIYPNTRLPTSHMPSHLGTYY
The following applies: protein: recombinant; tags: N-terminal GST; dsDNA, one strand shown. The method in brief: as §1

The target of assay [15] is T10, ELF3 (Homo sapiens, UniProt P78545 1-371).
T10 sequence: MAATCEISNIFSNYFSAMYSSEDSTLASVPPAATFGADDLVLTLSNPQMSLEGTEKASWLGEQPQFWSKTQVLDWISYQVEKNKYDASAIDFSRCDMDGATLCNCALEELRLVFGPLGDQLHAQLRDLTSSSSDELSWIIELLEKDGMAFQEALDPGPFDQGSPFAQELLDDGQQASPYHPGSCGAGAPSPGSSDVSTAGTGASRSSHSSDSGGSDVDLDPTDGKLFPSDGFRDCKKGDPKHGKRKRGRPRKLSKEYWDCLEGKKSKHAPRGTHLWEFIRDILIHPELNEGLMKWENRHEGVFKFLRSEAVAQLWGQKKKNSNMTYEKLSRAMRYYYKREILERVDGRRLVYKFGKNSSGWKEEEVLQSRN
The following applies: protein: recombinant; tags: N-terminal GST; dsDNA, one strand shown. Put shortly:
as §1

ELF1, sequence (P32519 whole entry): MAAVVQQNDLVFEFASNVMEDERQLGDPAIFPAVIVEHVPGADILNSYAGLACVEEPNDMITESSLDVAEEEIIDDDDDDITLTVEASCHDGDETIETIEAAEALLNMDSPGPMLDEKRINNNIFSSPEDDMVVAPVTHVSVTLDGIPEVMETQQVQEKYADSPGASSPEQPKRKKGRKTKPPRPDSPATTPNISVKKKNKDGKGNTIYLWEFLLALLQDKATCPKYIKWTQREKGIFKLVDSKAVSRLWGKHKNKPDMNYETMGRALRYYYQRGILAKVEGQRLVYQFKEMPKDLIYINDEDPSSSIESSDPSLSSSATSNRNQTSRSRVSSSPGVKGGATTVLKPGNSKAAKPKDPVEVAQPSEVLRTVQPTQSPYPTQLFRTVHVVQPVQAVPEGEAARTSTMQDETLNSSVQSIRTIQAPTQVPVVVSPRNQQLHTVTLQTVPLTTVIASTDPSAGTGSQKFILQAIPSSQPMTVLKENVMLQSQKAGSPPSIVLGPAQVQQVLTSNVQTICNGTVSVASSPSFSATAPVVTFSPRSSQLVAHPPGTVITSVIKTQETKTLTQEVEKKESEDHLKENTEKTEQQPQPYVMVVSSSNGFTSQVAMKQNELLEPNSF
ETV1, sequence (P50549 whole entry): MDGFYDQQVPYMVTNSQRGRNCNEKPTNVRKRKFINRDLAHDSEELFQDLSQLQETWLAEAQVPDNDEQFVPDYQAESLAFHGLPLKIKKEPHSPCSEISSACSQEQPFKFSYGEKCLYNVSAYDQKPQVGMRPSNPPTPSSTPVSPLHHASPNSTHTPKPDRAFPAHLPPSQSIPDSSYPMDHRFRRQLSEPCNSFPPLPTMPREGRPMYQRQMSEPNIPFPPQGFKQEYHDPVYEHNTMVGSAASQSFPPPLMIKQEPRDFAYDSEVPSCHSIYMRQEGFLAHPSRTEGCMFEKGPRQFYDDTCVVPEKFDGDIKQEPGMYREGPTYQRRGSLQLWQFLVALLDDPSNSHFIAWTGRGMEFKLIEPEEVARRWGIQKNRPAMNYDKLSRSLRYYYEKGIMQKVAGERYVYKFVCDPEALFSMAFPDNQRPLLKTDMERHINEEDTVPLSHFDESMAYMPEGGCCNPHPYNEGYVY
ETV6, sequence (P41212 whole entry): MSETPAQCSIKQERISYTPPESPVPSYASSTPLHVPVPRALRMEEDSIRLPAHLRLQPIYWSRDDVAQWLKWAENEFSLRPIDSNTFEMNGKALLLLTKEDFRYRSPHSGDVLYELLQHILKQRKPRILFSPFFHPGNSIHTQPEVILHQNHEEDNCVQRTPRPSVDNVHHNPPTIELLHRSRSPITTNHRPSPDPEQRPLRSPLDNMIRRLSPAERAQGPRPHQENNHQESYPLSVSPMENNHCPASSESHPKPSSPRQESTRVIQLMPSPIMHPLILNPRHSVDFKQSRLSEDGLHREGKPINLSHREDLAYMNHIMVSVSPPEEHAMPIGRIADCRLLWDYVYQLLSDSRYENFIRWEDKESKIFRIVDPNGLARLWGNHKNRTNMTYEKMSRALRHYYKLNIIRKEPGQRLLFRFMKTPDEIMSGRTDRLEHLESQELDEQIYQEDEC

As to TAGAAC, the binding signal in [1] is 1.03 fold enrichment (6-mer frequency, TF over GST control); in assay [2], 1.01 fold enrichment (6-mer frequency, TF over GST control); in [3], 1.03 fold enrichment (6-mer frequency, TF over GST control); in [4] it was 1 fold enrichment (6-mer frequency, TF over GST control); in [5] it was 2.74 fold enrichment (6-mer frequency, TF over GST control); in [6], 1 fold enrichment (6-mer frequency, TF over GST control). Further, the binding signal in assay [7] was 1.43 fold enrichment (6-mer frequency, TF over GST control); in assay [8], 1.07 fold enrichment (6-mer frequency, TF over GST control); in assay [9], 1.02 fold enrichment (6-mer frequency, TF over GST control); in assay [10], 1.09 fold enrichment (6-mer frequency, TF over GST control).

In the case of CCCAGA, the binding signal in [5] is 1.31 fold enrichment (6-mer frequency, TF over GST control); in assay [11] it was 1.01 fold enrichment (6-mer frequency, TF over GST control).

Consider GAATAG, for which the binding signal is 1.11 fold enrichment (6-mer frequency, TF over GST control) in [5]; 1.02 fold enrichment (6-mer frequency, TF over GST control) in assay [11]; 1.03 fold enrichment (6-mer frequency, TF over GST control) in assay [12]; 1.08 fold enrichment (6-mer frequency, TF over GST control) in assay [9]; 1.02 fold enrichment (6-mer frequency, TF over GST control) in assay [13].

For the sequence AGAACC, the binding signal was 1.01 fold enrichment (6-mer frequency, TF over GST control) in [14]; 1.55 fold enrichment (6-mer frequency, TF over GST control) in assay [5]; 1.03 fold enrichment (6-mer frequency, TF over GST control) in [6]; 1.06 fold enrichment (6-mer frequency, TF over GST control) in assay [15].
